# Where “and” joins values, the source holds several entries; their conditions need not be identical. Equal values may be shown once.
# What was measured:
# [1] = molecular target: Bromodomain-containing protein 4 (Homo sapiens) (UniProt O60885); settings: Compound concentration 20.0 uM, Protein concentration 2.0 uM, Result type QC Liability
# [2] = molecular target: T1, Transcription intermediary factor 1-alpha (Homo sapiens) (UniProt O15164); settings: Compound concentration 20.0 uM, Protein concentration 2.0 uM, Result type QC Liability
# T1 sequence (whole entry): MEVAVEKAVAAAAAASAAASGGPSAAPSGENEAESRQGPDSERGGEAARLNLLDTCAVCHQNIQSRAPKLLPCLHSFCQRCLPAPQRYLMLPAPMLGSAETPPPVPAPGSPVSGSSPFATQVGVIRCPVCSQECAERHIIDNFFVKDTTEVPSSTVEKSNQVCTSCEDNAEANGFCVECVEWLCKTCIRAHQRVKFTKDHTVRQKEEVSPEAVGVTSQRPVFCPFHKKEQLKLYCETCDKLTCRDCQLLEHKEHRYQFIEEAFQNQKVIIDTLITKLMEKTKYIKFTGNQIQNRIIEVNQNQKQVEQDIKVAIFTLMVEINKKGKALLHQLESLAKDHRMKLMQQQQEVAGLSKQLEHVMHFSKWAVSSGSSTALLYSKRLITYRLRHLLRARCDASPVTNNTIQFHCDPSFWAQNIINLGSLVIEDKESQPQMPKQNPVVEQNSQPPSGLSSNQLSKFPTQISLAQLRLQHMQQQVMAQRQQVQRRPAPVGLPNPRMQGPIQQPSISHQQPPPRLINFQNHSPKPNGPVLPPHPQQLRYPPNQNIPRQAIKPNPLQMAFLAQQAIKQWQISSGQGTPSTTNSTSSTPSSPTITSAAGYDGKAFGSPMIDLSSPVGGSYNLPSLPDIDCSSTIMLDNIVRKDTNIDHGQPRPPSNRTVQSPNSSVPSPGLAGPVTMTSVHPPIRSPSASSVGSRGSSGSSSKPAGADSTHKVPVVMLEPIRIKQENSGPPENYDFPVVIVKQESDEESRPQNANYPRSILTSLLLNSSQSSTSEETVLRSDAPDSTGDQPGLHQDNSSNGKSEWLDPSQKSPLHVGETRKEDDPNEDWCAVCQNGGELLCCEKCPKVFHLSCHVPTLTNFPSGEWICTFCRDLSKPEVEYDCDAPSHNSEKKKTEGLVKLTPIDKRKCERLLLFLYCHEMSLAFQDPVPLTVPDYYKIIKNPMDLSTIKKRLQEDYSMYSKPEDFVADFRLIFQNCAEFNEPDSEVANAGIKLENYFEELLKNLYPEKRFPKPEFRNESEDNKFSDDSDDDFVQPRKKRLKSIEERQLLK
SMILES,ΔTm [1],ΔTm [2]
Cc1cc([N+](=O)[O-])c(NS(=O)(=O)c2cccc(C(=O)O)c2)cc1-c1cccnc1,-0.44 °C,-2.82 °C
CCN(C(=O)c1cc(F)ccc1Oc1cncnc1N1CC2(CCN(C[C@H]3CC[C@H](NS(=O)(=O)CC)CC3)CC2)C1)C(C)C,-1.64 °C,-1.14 °C
CC[C@H](CO)Nc1nc(Nc2cccc(-c3ccccn3)c2)c2ncn(C(C)C)c2n1,-1.32 °C,-3.54 °C
COc1ccc(CC[C@@H](OC(=O)[C@@H]2CCCCN2C(=O)[C@H](c2cc(OC)c(OC)c(OC)c2)C2CCCCC2)c2cccc(OCCN3CCOCC3)c2)cc1OC,-4.68 °C,-1.51 °C
Cc1cc(-c2nc(-c3ccc(OC(F)(F)F)cc3)no2)nn1Cc1ccnc(N2CCN(C3CC3)CC2)c1,0.31 °C,0.28 °C
CCn1c(-c2nonc2N)nc2cncc(C(=O)N3CC[C@H](N)C3)c21,-0.13 °C,-1.91 °C
Cn1cc(NC(=O)c2ccc3nc4n(c3c2)CCCNC4=O)nc1C(=O)NC1CCCC1,-1.16 °C,-2.92 °C
CN1C(=O)Cc2ccc(-c3ccc(C[C@@H](C#N)NC(=O)[C@@H]4N[C@H]5CC[C@@H]4C5)c(F)c3)cc21,-1.1 °C,0.19 °C
COc1cc(-c2cc3ncccc3c(O[C@H](C)[C@H]3CNC(=O)C3)n2)cc(OC)c1OC,-1.66 °C and 1.15 °C,0.28 °C and -2.67 °C
CCCCCNC(=O)N1CCC(CN(Cc2ccc(Cl)cc2)Cc2ccc([N+](=O)[O-])s2)C1 (stereo unspecified),-2.51 °C,-3.43 °C
Oc1c(-c2cccnc2)cnn1-c1ccccn1,-1.85 °C,0.29 °C
CC[C@@H](Nc1c(C#N)c(-c2ccc(-c3cccc(C)c3F)cc2)nc2cnccc12)C(=O)O,-1.25 °C,-1.3 °C
COc1c(OCCCN2CCOCC2)ccc2c1N=C(NC(=O)c1cnc(N)nc1)N1CCN=C21,-0.74 °C,-2.86 °C
Cc1cc(OCCC(C)(C)O)cc(C)c1-c1ccc(F)c2c1CC[C@H]2Oc1ccc2c(c1)OC[C@H]2CC(=O)O,-2.75 °C,-2.29 °C
CN[C@@H](C)C(=O)N[C@H](C(=O)N1CCC[C@H]1c1nc(C(=O)c2ccc(F)cc2)cs1)C1CCCCC1,-3.21 °C,-1.98 °C
Cc1nc(-c2ccc(C(F)(F)F)cc2)sc1C(=O)NCc1ccc(OC(C)(C)C(=O)O)cc1,-2.8 °C,-1.73 °C
CC[C@H](Nc1c(C#N)c(-c2ccc(-c3cccc(C)c3F)cc2)nc2cnccc12)C(=O)O,-2.07 °C,-1.52 °C
O=C(Cc1ccccc1[N+](=O)[O-])Nc1ccc(-c2ccc(C(O)(C(F)(F)F)C(F)(F)F)cc2F)cc1,-0.72 °C,0.45 °C
COc1cc2c(cc1CC=C(C)C)C(=O)C[C@@H](c1ccc(O)cc1)O2,0.4 °C,0.63 °C
CC#CC(=O)N1CCN(c2nc(-c3ccc(Oc4ccccc4)cc3)c(C(N)=O)s2)CC1,-3.96 °C,-3.1 °C
COc1cc(N(C)c2ccnc3ccc(C(F)(F)F)cc23)cc(OC)c1OC,-0.67 °C,-4.07 °C
CC(F)(F)CN1C(=O)c2[nH]nc(-c3cccc4[nH]c(=O)oc34)c2C1c1ccc(Oc2cc(C(F)(F)F)cc(C(F)(F)F)c2)cc1 (stereo unspecified),-1.07 °C,-1.2 °C
c1ccc(C2CCN(c3cnc4c(N5CCOCC5)nccn34)CC2)cc1,-0.69 °C,-1.25 °C
CC(=O)Nc1nc(C)c(S(=O)(=O)Nc2ccc(C(O)(C(F)(F)F)C(F)(F)F)cc2)s1,-1.81 °C,-0.92 °C
CC(=O)Nc1ncc(CN2CCC[C@H](Cc3cc(C)nc(C)c3)C2)s1,0.62 °C,-2.22 °C

SMILES,ΔTm [1],ΔTm [2]
CCn1ccc(Nc2ncc3c(n2)-c2c(nn(C)c2-c2ccc(-c4cnn(C)c4)cc2Cl)CC3)n1,-1.73 °C,-2.64 °C
CCC(=O)N[C@@H]1CC[C@H](C(=O)N(C)c2ccc(-c3nc4ccccc4o3)cc2)C1,-0.34 °C,0.25 °C
COCCN1CCN(CCn2ccc(Nc3ncc4c(n3)-c3c(nn(C)c3-c3ccccc3)C[C@H]4C)n2)CC1,-1.68 °C,-2.88 °C
CC(C)S(=O)(=O)c1ccccc1Nc1nc(N[C@@H]2CCCN(CCCCCCCNC(=O)COc3cccc4c3C(=O)N(C3CCC(=O)N(C)C3=O)C4=O)C2)ncc1Cl (stereo partly specified),-2.43 °C,-1.22 °C
CNc1nc(Nc2ccc(C(=O)N3CCOCC3)cc2OC)ncc1Cl,-0.71 °C,-2.04 °C
CN(C)C/C=C/C(=O)Nc1ccc(C(=O)Nc2cccc(Nc3ncc(Cl)c(-c4c[nH]c5ccccc45)n3)c2)cc1,-2.3 °C,-1.56 °C
CCOc1ccc(S(=O)(=O)Nc2ccc(Cl)cc2C#Cc2cnc(C(=O)O)cc2OC)c2ncccc12,-1.6 °C,0.27 °C
COc1cc(O)c(C(CC(=O)N2C[C@H](C)C[C@H](C)C2)c2ccc3c(c2)OCO3)c(OC)c1 (stereo partly specified),0.54 °C,-3.38 °C
CN(C)CCC[C@@]1(c2ccc(F)cc2)OCc2cc(C#N)ccc21,-1.59 °C,-0.51 °C
O=C(O)Cc1ccc(CCNS(=O)(=O)c2ccc(Cl)cc2)cc1,-1.74 °C,-0.53 °C
COc1ccc(Br)cc1S(=O)(=O)NC(=O)/C=C/c1cc(Cl)ccc1Cc1ccc2ccccc2c1,-4.74 °C,-0.55 °C
NCC1CCC(CNc2nc(NCc3ccccc3OC(F)(F)F)ncc2[N+](=O)[O-])CC1 (stereo unspecified),-3.36 °C,-1.36 °C
N#Cc1ccc(C#CC[C@@H](C#N)NC(=O)[C@H]2CCCCN2)cc1F,-1.11 °C,0.64 °C
O=C(O)c1ccc2c(c1)nc(NCc1ccccc1)c1ncncc12,-2.21 °C,0.06 °C
N#Cc1cccc(-c2c[nH]c3ncnc(N4CCOCC4)c23)c1,-2.27 °C,-2.93 °C
O=C(O)CCn1c2c(c3ccccc31)C[C@H](NS(=O)(=O)c1ccc(F)cc1)CC2,-1.19 °C,-1.73 °C
Cc1nn(-c2nc3ccc(Cl)c(Cl)c3[nH]2)c(O)c1C1OC(=O)c2ccccc21 (stereo unspecified),-4.43 °C,-1.16 °C
Cc1cc(OC2CCS(=O)(=O)CC2)cc(C)c1-c1cccc(COc2ccc(C(=O)O)c(F)c2)c1,-3.26 °C,-2.6 °C
CC(=O)Oc1ccc2c(c1)[C@@]1(C)CCC[C@](C)(C(=O)OC(=O)[C@@]3(C)CCC[C@]4(C)c5cc(OC(C)=O)ccc5CC[C@@H]34)[C@@H]1CC2,-2.81 °C,-3.04 °C
Cc1c(NC(=O)c2ccc(C(C)(C)C)cc2)cccc1-c1cn(C)c(=O)c(Nc2ccc(C(=O)N3CCOCC3)cc2)n1,-9.46 °C,0.14 °C
COc1cc2ncnc(N[C@H](C)c3ccccc3)c2cc1OC1CCN(S(C)(=O)=O)CC1,-3.35 °C,-1.88 °C
COc1cnccc1Nc1nc(-c2nn(Cc3c(F)cc(OCCO)cc3F)c3ccccc23)ncc1OC,0.84 °C,-4.33 °C
Nc1nccc(-c2c(-c3ccc(F)cc3)ncn2C2CCCCC2)n1,0.24 °C,-0.83 °C
C[C@@H]1C[C@H](C)CN(c2ncc(Cl)c(Nc3ccc4c(c3)cc(OC(C)(C)C(=O)O)c(=O)n4C)n2)C1,-0.93 °C,0.15 °C
COC(=O)Nc1nc2c(s1)-c1c(c(-c3cccnc3)nn1-c1ccc(C3(N(C)C)CC3)cc1)CC2,-1.63 °C,-3.18 °C

SMILES,ΔTm [1],ΔTm [2]
CCOC(=O)c1cc2cc(-c3cc(C(=O)NCc4ccc(C(=O)O)cc4)nn3C)ccc2[nH]1,-0.14 °C,0.44 °C
COc1cc2ncnc(Nc3ccc(F)c(Cl)c3)c2cc1OCCN(C)C[C@H](C)O,-3.09 °C,-1.09 °C
CCN(CC)C(=O)C1CN2CCc3cc(OC)c(OC)cc3C2CC1OC(C)=O (stereo unspecified),-0.18 °C,0.29 °C
CN(C)CCCN1c2ccccc2Sc2ccc(Cl)cc21,-1.94 °C,-3.45 °C
N=C(N)NCCC[C@@H](NC(=O)C(c1ccccc1)c1ccccc1)C(=O)NCc1ccc(CNC(N)=O)cc1,0.42 °C,0.26 °C
Nc1ncnc2[nH]c(-c3ccccc3)nc12,-1.11 °C,-2.07 °C
C[S+](C)[O-],0 °C (2×) and -2.05 °C,0 °C (2×) and -2.19 °C
N=C(N)NCCC[C@H](NC(=O)CC1(CC(=O)N2CCN(C(c3ccccc3)c3ccccc3)CC2)CCCC1)C(=O)NCc1ccccc1,-0.62 °C,-1.18 °C
Cc1cc(OCc2nc3ccccc3s2)ccc1NC(=O)Nc1ccc(Cl)c(Cl)c1,0.28 °C,-0.82 °C
O=C(Nc1ccc(Cl)c(-c2ccccn2)c1)c1cccc(COc2ccc(Br)cc2CNCCO)c1,-1.21 °C,-0.08 °C
CCCCCCC(Sc1nc(Cl)cc(NCc2ccc(-c3ccccc3)cc2)n1)C(=O)O (stereo unspecified),-1.48 °C,0.51 °C
O=C(O)Cc1cc(I)c(Oc2ccc(O)c(I)c2)c(I)c1,-5.23 °C,-2.6 °C
NCc1ccc(OCCCc2sc(-c3ccc4c(c3)/C(=N/Nc3nc5ccccc5s3)CCC4)nc2C(=O)O)cc1,-11 °C,-0.58 °C
Cc1cc(Cn2c(N3CC4(CNC4)C3)nc3c(N4CCN(C)CC4)cc(Cl)cc32)cc(C)c1F,-1.49 °C,-0.77 °C
COCCCS(=O)(=O)c1cc(C)c(-c2ccc(F)c3c2CC[C@H]3Oc2ccc3c(c2)OC[C@H]3CC(=O)O)c(C)c1,-0.25 °C,-0.22 °C
CCN1CCN(Cc2ccc(C(=O)Nc3ccc(C)c(Oc4ccc5c(c4)CC(=O)N5)c3)cc2C(F)(F)F)CC1,-2.44 °C,-3.11 °C
CCc1ccc(N(CC(C)C)S(=O)(=O)c2ccc(OCC3CCOCC3)c(CO)c2)cc1,-3.99 °C,-0.46 °C
Cc1ccc(NC(=O)c2ccc(CN3CC[C@H](N(C)C)C3)c(C(F)(F)F)c2)cc1Nc1nccc(-c2cncnc2)n1,-1.21 °C,-0.69 °C
CS(=O)(=O)c1cc(C2(NC(=O)c3cncc4c3cnn4-c3ccc(F)cc3)CC2)ccn1,-1.64 °C,0.27 °C
COC1(C#Cc2ccc(Cl)c(-c3ncc4c(n3)-c3sc(NC(C)=O)nc3CC4)c2)CCN(C)CC1,-2.24 °C,-3.35 °C
CC(C)(C)NC(=O)c1cncn1C1CCN(c2ccc(-c3nnc(C(F)(F)F)o3)cn2)CC1,-0.5 °C,0.46 °C
CC1(C)Oc2ncnc(N)c2N=C1c1ccc([C@H]2CC[C@H](CC(=O)O)CC2)cc1,-1.69 °C,-0.57 °C
CC(=O)Nc1c(F)cc(C(=O)N[C@H]2CC[C@H](O)CC2)cc1O[C@@H](C)c1ccccc1,-1.18 °C,-0.63 °C

# From ChEMBL document CHEMBL5308504, “Tm Shift (DSF) assay results for EUbOPEN Chemogenomics Library” (2023)
